Hsp70 act: Hsp70 transcriptional activation, primary screen; HeLa Hsp70 promoter luciferase reporter, luminescence; scaled: vehicle 0, proteasome-inhibitor control 100%; hit rate 0.04% among 200,000; activation, % at 10 µM;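 active = activation above the mean across all tested compounds plus 3 SD, cutoff set per campaign, cut at about 5.5% in these data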;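 note: 100% = MG132 at 30 µM as the positive control and 0% = DMSO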
Wee1 degr inh: blocks degradation of human Wee1 kinase; AID 1321; hit rate 1.2% among 220,000; HeLa Luc-Wee1K328M stability, luciferase luminescence; 100% = proteasome inhibitor MG132 effect; reporter increase, % at 5 µM; P30291;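 active = activation above the mean of all tested compounds plus 3 SD, set per screening run, cut at about 8.8% in these data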;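 note: cells exposed to compound for 20 h before luminescence read; 0% = DMSO alone and 100% = MG132 at 30 µM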
HSV augment: HSV replication enhancement. AID 1956. hit rate 0.005% among 220,000. HSV replication augmentation in cells, fold increase. maximum fold increase; in the data active = maximum fold increase above about 1.5; inconclusive = no clear call, values can overlap the other calls; tested in PC3 cells
p97 ATPase inh: blocks human p97 ATPase activity | inhibition, % at 8 µM | recombinant p97 ATPase, Kinase-Glo ATP luminescence, 3 h | hit rate 0.42% among 220,000; in the data active = inhibition above about 15%;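 note: 0% = DMSO vehicle and 100% = wells lacking enzyme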
Target sequence (P55072 whole entry, looked up): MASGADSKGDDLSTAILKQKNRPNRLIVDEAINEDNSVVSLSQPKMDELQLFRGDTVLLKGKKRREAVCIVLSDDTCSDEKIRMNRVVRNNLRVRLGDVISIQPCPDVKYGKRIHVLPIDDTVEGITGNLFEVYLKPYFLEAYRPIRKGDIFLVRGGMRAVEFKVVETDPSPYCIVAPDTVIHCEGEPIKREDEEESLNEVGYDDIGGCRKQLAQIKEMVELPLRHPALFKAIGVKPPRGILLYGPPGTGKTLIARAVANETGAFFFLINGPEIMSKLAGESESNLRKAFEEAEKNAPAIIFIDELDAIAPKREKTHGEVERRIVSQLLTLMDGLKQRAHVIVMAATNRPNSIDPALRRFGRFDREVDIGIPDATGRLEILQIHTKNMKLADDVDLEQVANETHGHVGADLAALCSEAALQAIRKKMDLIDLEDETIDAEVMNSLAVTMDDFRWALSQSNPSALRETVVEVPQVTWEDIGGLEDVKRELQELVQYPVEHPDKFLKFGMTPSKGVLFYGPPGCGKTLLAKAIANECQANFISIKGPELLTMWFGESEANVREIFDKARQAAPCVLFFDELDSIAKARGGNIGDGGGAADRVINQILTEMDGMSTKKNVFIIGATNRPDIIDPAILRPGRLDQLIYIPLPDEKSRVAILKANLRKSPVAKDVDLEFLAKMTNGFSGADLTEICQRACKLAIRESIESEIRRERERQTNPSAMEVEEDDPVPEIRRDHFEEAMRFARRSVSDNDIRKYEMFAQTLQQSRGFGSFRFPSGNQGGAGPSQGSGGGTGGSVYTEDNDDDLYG
Redox H2O2 prof: compounds producing H2O2 with reducing agent – biochemical, NIH compound library profiling, artefact control for MLSCN library redox annotation, primary screen; DTT-dependent redox cycling H2O2, phenol red/HRP absorbance; 100% = 100 µM peroxide control, 0% = buffer; hit rate 0.03% among 200,000; activation, % at 10 µM; AID 878;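 active = activation of at least 50% relative to the plate's high and low controls in the primary single-dose screen; inactive = activation below 50%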;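 note: compound incubated with DTT at 0.8 mM final as the reducing agent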
Hsp70 act DR: dose response of Hsp70 transcriptional activators; hit rate 10% among 70; calls only at 99 µM; shares compounds with Hsp70 act; HeLa hsp70.1pr-luc reporter, luciferase luminescence;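 active = over 50% activation at some tested dose; inactive = under 50% activation at every tested dose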
Wee1 degr conf: human Wee1 degradation inhibition, confirmation. shares compounds with Wee1 degr inh. HeLa Luc-Wee1K328M degradation, luminescence; vehicle 0%, proteasome-blocked wells 100%. activation, % at 5 µM. hit rate 4% among 1,100. AID 1410; in the data active = activation above about 8.9%
* marks the source's active call; other numbers are inactive results; i = inactive; u = inconclusive; x = no result given; + = active, no number. Most compounds without a hit are left out; they make up all but 1.6% or so of the library.

SMILES	Hsp70 act	Wee1 degr inh	HSV augment	p97 ATPase inh	Redox H2O2 prof	Hsp70 act DR	others
COc1ccccc1N1CCN(/N=C/C=C\c2ccco2)CC1	0	24*	i	-1	0	x	Wee1 degr conf=2
COc1ccc(C(C)=O)cc1CSCCC#N	0	14*	i	-7	0	x	Wee1 degr conf=0
COc1ccc(-c2nc(N)n[nH]2)cc1OC	0	-1	i	-1	2	x
COC(=O)c1ccc2c(c1)C(C)(C)C(/C=C/c1ccccc1O)=[N+]2C	8.4*	5	i	4	-3	+
COc1ccc(S(=O)(=O)N2CCc3ccccc32)cc1NC(C)=O	0	0	i	-5	-4	x
Cc1ccc2nc(-c3ccc(NC(=O)c4ccco4)cc3)[nH]c2c1	0	29*	i	-3	0	x	Wee1 degr conf=8
O=C(CCS(=O)(=O)c1ccccc1Cl)NCc1ccc(F)cc1	x	1	i	-5	x	x
CC(=O)Nc1cccc(-c2cn3ccccc3n2)c1	0	11*	i	10	-1	x	Wee1 degr conf=-2
Cc1cc(CN2CCCC(CO)(Cc3cccc(Cl)c3)C2)n[nH]1 (configuration not stated)	0	14*	i	3	1	x	Wee1 degr conf=0
O=[N+]([O-])c1ccc(N2CCN(S(=O)(=O)c3ccccc3)CC2)cc1NCC1CCCO1 (configuration not stated)	0	0	i	-2	0	x
C/C(=N\O)c1c(C)c2ccccc2n1C	0	0	i	-5	-1	x
Cc1ccccc1CN1C2=NCCN2c2ccccc21	0	-2	i	-1	0	x
CCOc1ccc(NC(=O)c2ccc(NC(=S)NC3CC3)cc2)cc1	9.4*	-3	i	1	-2	i
COCCCN1C(=O)CS/C1=N\S(=O)(=O)c1ccccc1	x	-1	i	2	x	x
Cc1nn(C)c(C)c1NC(=O)c1ccc(S(=O)(=O)N(C)C)cc1	6.6*	4	i	5	3	i
CC(C)OC(=O)c1cc(C(=O)c2cc(F)ccc2O)coc1=N	0	1	i	-5	0	x
Fc1ccc(N/N=C/c2ccncc2)c(F)c1	0	1	i	-6	0	x
CCCCS(=O)(=O)/C=C\C=C/S(=O)(=O)CCCC	56*	19*	x	9	-2	i	Wee1 degr conf=12*
COc1ccc(NS(=O)(=O)c2ccc(N3CCCC3)c(NC(=S)Nc3cccc(C)c3C)c2)cc1	0	0	i	7	0	x
COc1ccc(N=Nc2[nH]c3ccc(C)cc3c2O)cc1	5.6*	2	i	1	0	i
COc1ccc(C(c2c(O)ccc3ccccc23)N2CCOCC2)c(OC)c1 (configuration not stated)	6.4*	-2	x	2	0	i
Cc1cc2c(cc1C)C(c1ccccc1Br)CC(=O)N2 (configuration not stated)	0	15*	i	3	0	x	Wee1 degr conf=0
O=Cc1s/c(=N\S(=O)(=O)c2ccccc2)n(CCCCl)c1Cl	11*	-1	i	4	0	i
O=C(CSc1n[nH]c(=O)[nH]c1=O)Nc1ccc2c(c1)C(=O)c1ccccc1C2=O	x	2	i	10	x	x
C=CCSc1nccc(-c2nn(-c3ccc(C)cc3)ccc2=O)n1	17*	3	i	-4	3	i
SMILES	Hsp70 act	Wee1 degr inh	HSV augment	p97 ATPase inh	Redox H2O2 prof	Hsp70 act DR	others
CCC(=O)N1CCN(c2ccc(NC(=O)c3ccc([N+](=O)[O-])o3)cc2Cl)CC1	43*	1	i	0	-1	i
COc1ccc(-n2c(=O)[nH]c3c(C(N)=O)nc(C4CCCCC4)nc32)cc1	0	-4	i	3	5	x
COc1ccc(NS(=O)(=O)c2cccc(C(=O)N/N=C/c3ccc4c(c3)OCCO4)c2)cc1	0	-1	i	1	-1	x
O=C(c1ccc(NS(=O)(=O)c2cccc3cccnc23)cc1)N1CCOCC1	0	-2	i	1	1	x
Cc1ccc(CN2CCN(Cc3cccn3-c3nccs3)CC2CCO)cc1 (configuration not stated)	0	13*	i	0	0	x	Wee1 degr conf=-1
CCCOc1c(Br)cc(C(=O)NCC)cc1OC	6.0*	1	i	-1	1	i
O=C(OCn1ncc(Br)c(Br)c1=O)c1ccccc1Cl	17*	-2	i	5	0	+
C/C=C/C=C/C(=O)Nc1nccs1	0	11*	i	3	0	x	Wee1 degr conf=2
NS(=O)(=O)c1ccc(CNC(=O)c2cc(-c3cccs3)nc3ccccc23)cc1	x	0	i	8	x	x
CC1C/C(=C/c2ccccn2)C(=O)/C(=C/c2ccccn2)C1 (configuration not stated)	314*	9.9*	i	-3	0	+
COc1ccc(C(=O)N(c2ccccn2)C2CCCCC2)c(OC)c1	0	2	i	1	0	x
C[C@H](NC(=O)Nc1ccccc1F)C(=O)O	0	1	i	-2	1	x
OCC1(Cc2cccc(Cl)c2)CCCN(Cc2ccc3cc(F)ccc3n2)C1 (configuration not stated)	0	0	i	-3	-1	x
CCc1cc2c(N=Nc3c(O)[nH]c4ccccc34)ncnc2s1	0	0	i	4	2	x
COc1ccc(C(C)C)cc1S(=O)(=O)n1ccnc1C	0	13*	i	-6	-1	x	Wee1 degr conf=1
COc1ccc([N+](=O)[O-])cc1NC(=O)CC(c1ccccc1)c1ccccc1	0	3	i	3	1	x
Cc1ccc(-c2nn(-c3ccccc3)cc2CNCc2ccccc2)cc1	0	1	i	1	0	x
CCN(C(C)=O)c1nc(CCl)cs1	0	-2	i	1	-1	x
CCC(Oc1ccc2ccccc2c1)C(=O)O (configuration not stated)	0	-1	i	2	-3	x
CCOC(=O)C1CCN(c2ccc([N+](=O)[O-])cc2)CC1	5.7*	-5	i	-5	-1	i
O=C(O)CSC1c2ccccc2C(=O)N1c1ccccc1 (configuration not stated)	0	-1	i	0	1	x
CC(C)(C)C1C/C(=C/c2ccccn2)C(=O)/C(=C/c2ccccn2)C1 (configuration not stated)	46*	4	i	0	-1	+
O=C(/C=C/c1ccco1)Nc1nnc(-c2ccco2)s1	0	1	i	7	-1	x
